# CYP2C9 act: human CYP2C9 activators, primary screen, biochemical, luminescence; Cytochrome P450 2C9 (Homo sapiens), P11712; recombinant CYP2C9, luciferin-H conversion; stronger effect = higher value; factor 1 = untreated enzyme, 0 = blocked; activation factor at 5 µM; actives 1.4% (n = 96,000);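 active = activation factor of 2 or more for CYP2C9 at a 5 µM dose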
# CYP2C19 inhib: blockers of cytochrome P450 2C19 activity – biochemical, luminescence, ADME assay, primary screen; P33261; CYP2C19 Supersomes, luciferin-H EGE luminescence, 30 min; inhibition, % at 5 µM; actives 21% (n = 96,000); AID 778, 2007;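 active = CYP2C19 inhibition above a set limit at 5 µM in the primary screen, cut at about 50% in these data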
# Target sequence (P33261 whole entry, looked up): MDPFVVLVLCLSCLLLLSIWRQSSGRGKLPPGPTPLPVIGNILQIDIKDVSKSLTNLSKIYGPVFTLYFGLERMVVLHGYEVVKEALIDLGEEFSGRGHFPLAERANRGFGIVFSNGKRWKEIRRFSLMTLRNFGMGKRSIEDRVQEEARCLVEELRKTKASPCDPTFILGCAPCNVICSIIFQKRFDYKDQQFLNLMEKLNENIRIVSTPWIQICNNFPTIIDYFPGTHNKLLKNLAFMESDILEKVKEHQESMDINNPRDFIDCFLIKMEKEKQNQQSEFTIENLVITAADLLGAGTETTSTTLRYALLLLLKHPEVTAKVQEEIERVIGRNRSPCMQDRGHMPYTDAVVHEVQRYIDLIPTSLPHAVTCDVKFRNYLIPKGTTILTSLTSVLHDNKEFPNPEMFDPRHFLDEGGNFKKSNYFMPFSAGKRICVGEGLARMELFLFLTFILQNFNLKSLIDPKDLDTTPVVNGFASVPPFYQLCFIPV
# E-sel TNF inh: E-selectin induction blockers in HUVEC – imaging, immunofluorescence, high content, primary screen. inhibition, % at 2 µM. HUVEC TNFa-induced E-selectin immunofluorescence. AID 1246, 2008. actives 0.71% (n = 120,000);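 active = inhibition above the batch mean plus 3 SD, and confirmed as a hit on visual image review, cut at about 43% in these data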
# CYP2C19 act: human CYP2C19 activators, primary screen, biochemical, luminescence; recombinant CYP2C19, luciferin-H EGE luminescence; stronger effect = higher value; 0 = fully inhibited enzyme, 1 = untreated enzyme; AID 1025, 2008; Cytochrome P450 2C19 (Homo sapiens), P33261; 96,000 tested, under 10 active; activation factor at 5 µM;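 active = activation factor of at least 2 at 5 µM in the primary screen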
# F-actin modifier: modifiers of F-actin cytoskeleton organization, primary screen, imaging, HUVEC, phalloidin staining, high-content imaging; HUVEC TNFa F-actin phalloidin imaging; inhibition, % at 2 µM; actives 0.18% (n = 91,000);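 active = inhibition above the batch mean plus 3 SD and confirmed as a hit by visual image inspection, cut at about 30% in these data, passing the limit was not always enough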
# CYP2C9 inhib: blockers of cytochrome P450 2C9 activity – biochemical, luminescence, ADME assay, primary screen; inhibition, % at 5 µM; CYP2C9 Supersomes, luciferin-H conversion; P11712; actives 20% (n = 96,000);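 active = blocking of liver enzyme CYP2C9 beyond about 50% at 5 µM, limit read from the data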
# Hits are given with their value; . = inactive; / = no result given. Shown are actives, neighbours in structure and some others; about 22% of the full set was active somewhere.
SMILES,CYP2C9 act,CYP2C19 inhib,E-sel TNF inh,CYP2C19 act,F-actin modifier,CYP2C9 inhib
COc1ccc(Cn2nnnc2C(c2ccccn2)N2CCN(c3cc(Cl)ccc3C)CC2)cc1 (stereo not drawn),.,97.9,.,.,/,87.7
CCC1SC2=NC(C)=C(C(=O)OCCOC)C(/C=C/c3ccccc3OC)N2C1=O (stereo not drawn),.,78,.,.,.,91
COc1ccc(C(N)=O)cc1N,.,.,.,.,.,.
Cc1nc2c(-c3ccccc3)c(C)nn2c(C)c1CCC(=O)N1CCOCC1,.,.,.,.,.,.
C=CCn1nnnc1SCC(=O)Nc1ccccc1C(=O)OC,.,91.4,.,.,/,.
CC(Oc1ccc(Br)cc1)C(=O)NCc1ccccn1 (stereo not drawn),/,/,.,/,/,/
Cc1cc2ccccc2n1CCNC(=O)c1ccc(S(=O)(=O)N2CCCCC2)cc1,.,.,.,.,.,90.1
CCOC(=O)C1(CCc2ccccc2)CCN(C(=O)Cc2nonc2C)CC1,/,/,.,/,/,/
CC(Oc1ccccc1)C(=O)Nc1cccc(F)c1 (stereo not drawn),.,.,.,.,/,.
COCCOC(=O)C1=C(N)OC2=C(C(=O)CC(C)(C)C2)C1c1ccncc1 (stereo not drawn),/,/,.,/,/,/
CCN(CC)S(=O)(=O)c1cccc(NC(=O)C2SC(=Nc3ccc(C)cc3C)C(C(=O)NC(C)COC)=C2N)c1 (stereo not drawn),.,.,.,.,.,83
O=C(NCc1ccc2c(c1)OCO2)C1(S(=O)(=O)c2ccccc2)CC1,/,/,.,/,.,/
COC(=O)c1cc(=O)nc2sc(-c3ccc(F)cc3)nn12,.,.,.,.,.,.
CCOc1ccc(C(=O)Nc2c(C(N)=O)oc3ccccc23)cc1,/,/,.,/,.,/
CC1CCCC(NC(=O)COC(=O)CCSc2ccccc2)C1C (stereo not drawn),/,/,.,/,/,/
CC(C)CCNC(=O)NC(=O)COc1ccccc1C#N,.,75,.,.,.,.
Cc1cccc(NC(=S)NNC(=O)c2ccccc2OC(F)F)c1,.,.,.,.,.,.
CCN(CC)S(=O)(=O)c1cccc(-c2nnc(SCCOc3ccccc3C)o2)c1,.,90,.,.,/,.
O=C(c1ccc(Br)cc1)N1CCN(S(=O)(=O)c2ccccc2)CC1,.,70,/,.,.,.
Cc1nc(Oc2cccc(Cl)c2)c2oc3ccccc3c2n1,.,.,.,.,.,.
COc1ccc(C(CC(=O)O)NC(=O)COc2ccc(C)cc2)cc1OC (stereo not drawn),/,/,.,/,/,/
COc1cc(S(=O)(=O)NCCCN2CCOCC2)ccc1Cl,2.4,75,.,.,.,.
O=C(c1ccccc1[N+](=O)[O-])N1CCC(Cc2ccccc2)CC1,.,66,.,.,.,60
CCC(CC)NCc1ccc2c(c1)c1ccccc1n2CC,/,/,.,/,/,/
CCOc1cccc(=O)c2c(C)oc(C)c12,.,.,.,.,.,95.2
SMILES,CYP2C9 act,CYP2C19 inhib,E-sel TNF inh,CYP2C19 act,F-actin modifier,CYP2C9 inhib
COc1cccc(CN(C(=O)c2cc3ccccc3oc2=O)C2CC2)c1,2.4,79,.,.,.,.
CC1CCCc2sc3nc(N4CCN(CCO)CC4)n4ncnc4c3c21 (stereo not drawn),.,.,.,.,.,.
C=CCn1c(N)c(C(=O)N2CCOCC2)sc1=S,.,.,.,.,.,70
COc1ccc(OCCN2C(=O)NC(C)(c3ccc(C)cc3)C2=O)cc1 (stereo not drawn),/,/,.,/,.,/
CCOc1ccc2c(c1)C(=NNC(=O)c1ccncc1)c1cc(OCC)ccc1-2,/,/,.,/,/,/
COc1ccc(/C(C#N)=C/c2c(-c3ccc(Cl)cc3)nc3c(C)cccn23)cc1,.,52,/,.,.,57
COc1ccc(CCN(C(=O)c2ccco2)C(C(=O)NC2CCCC2)c2ccncc2)cc1OC (stereo not drawn),/,/,.,/,/,/

# Source: PubChem
